Hits are enriched below; roughly 1.7% of the tested compounds scored in any of these assays.
HEK293 tox = qHTS of GLP-1 Receptor Inverse Agonists: Cytotox Screen; 0.13% of 410,000 active; Potency, µM (doses to about 38.3 µM), without a hit: top-dose activity change, negative = inhibition, most hits filed as inhibitors; HEK293 cAMP-luciferase reporter cells, luminescence, 24 h;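 note: loss of luciferase light is scored as toxicity; % is set by controls: 0 for no effect and ±100 for the full control effect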
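Quantitative HTS format, 1536 wells, 200 cells/uL seeded. Compounds: 23 nL, 24 h, 37 °C. Detection: luciferase reagent, luminescence at 12 min RT; decreased signal taken as cytotoxic.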
PTHR1 ag = qHTS for PTHR1 Agonists: Primary Screen. HEK293 GP2 PTHR1 cells, GloSensor cAMP luminescence, 1 h. Potency, µM (titrated, usually from 115 µM), inactives show at the top dose activation, actives largely listed as activators. 0.075% of 410,000 active. AID 743266, 2014; note: nearly all actives have a fitted effect of over 55% in size
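HEK-293-derived GP2 cells expressing PTHR1 and a GloSensor cAMP reporter, 3,000/well, plated overnight, given luciferin plus IBMX (each 0.5 mM as added) for 1 h at 37 °C, then compound for 1 h at 37 °C. Luminescence was read after 15 min at room temperature.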
GLP1R inv ag = qHTS of GLP-1 Receptor Inverse Agonists (Inhibition Mode); HEK293 GLP-1R CRE-luciferase, luminescence, 24 h; GLP-1R form is constitutively active; Potency, µM (highest dose often 38.3 µM), without a hit: top-dose activity change, negative = inhibition, usual class: inhibitors; 1.6% of 410,000 active; note: % is set by controls: 0 for no effect and ±100 for the full control effect; nearly all actives have a fitted effect of over 55% in size
Target sequence (P43220 whole entry, looked up): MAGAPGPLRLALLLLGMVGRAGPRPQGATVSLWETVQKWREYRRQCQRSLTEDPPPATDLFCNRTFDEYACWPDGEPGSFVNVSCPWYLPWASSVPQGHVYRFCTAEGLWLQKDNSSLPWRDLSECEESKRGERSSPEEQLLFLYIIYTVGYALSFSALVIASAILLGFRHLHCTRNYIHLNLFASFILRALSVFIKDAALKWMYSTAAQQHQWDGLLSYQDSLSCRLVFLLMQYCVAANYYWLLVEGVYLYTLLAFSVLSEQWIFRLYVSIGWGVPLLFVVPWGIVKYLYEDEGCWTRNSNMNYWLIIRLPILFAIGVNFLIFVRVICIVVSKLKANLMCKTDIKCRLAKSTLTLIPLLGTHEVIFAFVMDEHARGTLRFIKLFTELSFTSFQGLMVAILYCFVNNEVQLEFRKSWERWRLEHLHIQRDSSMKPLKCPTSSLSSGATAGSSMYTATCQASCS
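Readout was luciferase luminescence, measured 12 min after detection reagent at room temperature. Beforehand, GLP-1R reporter HEK293 cells had sat 12 h, then received compounds for 24 hr at 37 deg C.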
RGS4 inhibitor = Inhibitors of Regulator of G Protein Signaling (RGS) 4: qHTS; Transcreener GDP fluorescence polarization, RGS4-accelerated GTP hydrolysis; Potency, µM (doses to about 114 µM), for inactives: at the highest dose activity change, negative = inhibition, hits mostly inhibitors; 0.039% of 390,000 active; note: % is set by controls: 0 for no effect and ±100 for the full control effect; nearly all actives have a fitted effect of over 75% in size
Target sequence (P49798 whole entry, looked up): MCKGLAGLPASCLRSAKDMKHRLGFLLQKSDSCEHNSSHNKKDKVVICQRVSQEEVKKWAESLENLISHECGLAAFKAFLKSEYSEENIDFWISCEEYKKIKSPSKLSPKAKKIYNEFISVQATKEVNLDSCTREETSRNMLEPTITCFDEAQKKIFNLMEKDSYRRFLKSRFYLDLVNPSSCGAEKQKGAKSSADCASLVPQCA
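MLSMR compounds (23 nl, pin-transferred) preincubated 10 min at room temperature with a 500nM (2x) first reagent, then RGS4 at 900nM (2x) plus Transcreener GDP mix added; fluorescence polarization (620/688 nm) read before and after 90 min at 30 °C.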
GLP1R ag = qHTS of GLP-1 Receptor Agonists | Glucagon-like peptide 1 receptor (Homo sapiens), P43220 | HEK293 GLP-1R CRE-luciferase, luminescence, 4-6 h; cells express a hypersensitive GLP-1R form | Potency, µM (top dose mostly 45.6 µM), for inactives: at the highest dose activation, actives largely listed as activators | 0.007% of 380,000 active | AID 624172, 2012; note: % of control where 0% means no effect
* marks the source's active call; other numbers are inactive results; i = inactive; ? = inconclusive; . = not tested or not shown; [ ] = remark or other dose. Calls come from the whole dose curve; as a rule, active = well fitted curve in the direction sought with a large enough effect; inconclusive = small, poorly fitted or top-dose-only effect, or another doubt; inactive = no such curve, though single readings can be large; an effect the other way counts as inactive or inconclusive. Potency is the fitted concentration of half-maximal effect.

SMILES	HEK293 tox	PTHR1 ag	GLP1R inv ag	RGS4 inhibitor	GLP1R ag
Cc1ccc2nc(C3CCCN3Cc3nc(CCC(C)C)no3)[nH]c2c1 (stereo not given)	3%	-5%	7.1µM*	10%	-4%
c1ccc(C2=NNC(c3ccccn3)=NN2)nc1	13%	-26%	-4%	-3%	-4%
Cc1ccc(C(=O)Cn2c(=N)n(CCN3CCOCC3)c3ccccc32)cc1	2.5µM*	-9%	?	-2%	5%
c1ccc(CN2CCC(Nc3nc(-c4ccccc4)nc4ccccc34)CC2)cc1	?	i	5µM*	-10%[11.4 µM]	-29%
FC(F)(F)c1cc(CCN2CCNC[C@@H]2CC2CCCCC2)cc(C(F)(F)F)c1	0%	-11%	9%	8%	-11%
O=C(NCC1(c2ccccc2)CCCC1)c1ccc(Br)o1	-6%	-49%	?	-21%	4%
Cc1ccc(S(=O)(=O)N(CC(=O)Nc2ccc(Cl)c([N+](=O)[O-])c2)C2CCCCC2)cc1	1%	-37%	?	5%	-22%
Cc1ccc(S(=O)(=O)N(C)c2ccc(C(=O)NCC(c3ccco3)N3CCCC3)cc2)cc1 (stereo not given)	7%	-30%	?	.	11%
C(=N\N1CCN(C2c3ccccc3-c3ccccc32)CC1)/c1cccnc1	-21%	-5%	11µM*	0%	4%
COc1ccc(-c2cn3cccnc3n2)cc1NC(=O)c1c(F)cccc1F	-8%	-9%	-5%	-22%	.
Cc1cc(C)c(S(=O)(=O)N2CCN(C(=O)c3c(C)nn(-c4ccccc4)c3Cl)CC2)c(C)c1	-8%	-42%	8.9µM*	?	-19%
CCN1CCN(C(c2cccnc2)c2c(NC(=O)c3ccco3)sc(C)c2C)CC1 (stereo not given)	-11%	i	?	1%	2%
COc1ccc(NC(=S)N=Nc2c(O)[nH]c3ccccc23)cc1	3.2µM*	-23%	?	1%	-4%
CN1C2CCC1CC(NC(=O)CSCc1ccc(Cl)cc1Cl)C2 (stereo not given)	4%	i	7.1µM*	9%	6%
CCCCN=C(NNc1ccc(Br)cc1)C(=O)OCC	-20%	i	?	-33%	2%
OC[C@@H]1CN(Cc2ccco2)C[C@H](n2cnc3c(NC4CCCC4)ncnc32)O1	-4%	-22%	22%	.	5%
C/C(CCc1ccc2c(c1)OCO2)=N\NC(=S)NC(C)C	3.2µM*	26%	?	-32%	-2%
CC1CCN(C(=O)c2ccc3c(c2NCCO)C(=O)c2ccccc2C3=O)CC1	?	-19%	60%	18%	5%
Cc1ccc(-c2nc(CS(=O)(=O)CC(=O)NCCCN(Cc3ccccc3)C(C)C)c(C)o2)cc1	?	i	4.5µM*	-17%	2%
Clc1cccc(Cc2c(C3CCCCC3)nc3ccc(Br)cn23)c1	0%	-17%	?	.	8%
O=C(CSc1nnc(Cc2cccs2)n1C1CCCCC1)N1CCCc2ccccc21	?	-10%[57.5 µM]	3.5µM*	-1%[11.4 µM]	1%
CC1Cc2cc(/C=C3/SC(=S)NC3=O)ccc2O1 (stereo not given)	10µM*	-58%	?	?	3%
CCN1CCN(C(=O)Cn2nc(-c3ccc(Cl)cc3)ccc2=O)CC1	12%	-7%	2.8µM*	-14%	9%
COc1cccc(CNC(=O)CCC2CCCN(C(=O)CCC(F)(F)F)C2)c1 (stereo not given)	-2%	i	3%	0%	1%
Cc1nc(C(=O)N2CCc3c([nH]c4ccccc34)C2c2cc(F)ccc2F)cs1 (stereo not given)	4%	i	11µM*	1%	?
SMILES	HEK293 tox	PTHR1 ag	GLP1R inv ag	RGS4 inhibitor	GLP1R ag
O=C(COC(=O)C1=COCCO1)Nc1ccc([N+](=O)[O-])cc1C(F)(F)F	6%	-10%	4%	21%	11%
Cc1ccc(S(=O)(=O)N2[C@@H](c3ccc(Br)cc3)C(C(=O)O)=CC[C@H]2c2ccc(Cl)cc2)cc1	-20%	-33%	11µM*	8%	-11%
Cc1ccc(OCC(=O)NNC(=O)c2ccc(F)c(S(=O)(=O)N3CCOCC3)c2)cc1C	4%	i	13%	.	10%
CCCCNC(=S)NNC(=O)CCn1nc(C)c(Br)c1C	5.6µM*	i	0%	-1%	8%
OC(C#Cc1ccccc1)(c1ccccc1)c1ccccc1	?	-24%	4.5µM*	8%	15%
Cc1ccc(OCC(=O)N(c2ccc(C)cc2)S(=O)(=O)c2ccc(Cl)cc2)cc1	0%	i	4%	-15%	.
Cc1ccccc1S(=O)(=O)N1C(c2ccc(Cl)c(Cl)c2)CC=C(C(=O)O)C1c1cccc(Br)c1 (stereo not given)	-20%	i	10µM*	.	.
Cc1ccc(-c2cc3c(nn2)-c2ccccc2C3=O)cc1	1%	-90%	1.4µM*	12%[11.4 µM]	-2%
O=C(CCCCCn1c(=O)c2sccc2n(Cc2ccc(Cl)cc2)c1=O)NCc1ccc2c(c1)OCO2	1%	-11%	12%	?	.
CCCC(CC)Sc1nc2c([nH]1)c(=S)n(C)c(=O)n2C (stereo not given)	0.89µM*	-32%	?	12%	3%
C[C@]12C(=O)N(c3ccc(Cl)cc3)C(=O)N1[C@@H]1c3ccccc3OC[C@@H]1[C@H]2c1ccccc1	5%	-11%	?	17%	0%
CSc1ccc(CN(C)C(=O)C23CC4CC(CC(Cl)(C4)C2)C3)cc1	-3%	-18%	10µM*	-2%	32%
CCCCCC(=O)N1C[C@@H](O)[C@H](n2cc(COC(=O)c3ccccc3)nn2)C[C@@H]1c1ccc(Cl)cc1	0%	i	?	.	-1%
CC(C)c1ccccc1-n1c(SCC(=O)c2ccc3c(c2)NC(=O)CO3)nc2ccccc2c1=O	14%	-5%	10µM*	1%	14%
O=C(O)CSc1cccc[n+]1[O-]	-2%	i	-5%	4%	-12%
CCC(C)(C)C1CCc2[nH]nc(C(=O)N/N=C(\C)c3ccco3)c2C1 (stereo not given)	?	-95%	?	-17%	10%
CCO[C@@H]1OC(C(=O)Nc2ccccc2)=C[C@H](c2ccc(C(F)(F)F)cc2)[C@H]1CCCO	-13%	-36%	4.5µM*	-18%	-1%
c1ccc(-c2cc3nc(NCC4CC4)nc(NCC4CCCCC4)c3s2)cc1	?	-74%	2µM*	.	-5%
